The structures appear in SMILES notation. Records with an inconclusive call do not appear. Entries that show only a call come without a potency. Active and inactive are the calls of the source. The call rests on the fitted dose curve; in most records, active means well fitted cell-killing curve with a large enough effect in the repeat runs; inconclusive means weak or mixed curves; inactive means no such curve, though single readings can be large or run the other way.
Potency means the concentration at half of the fitted maximal effect.

This assay in a line: qHTS assay for identifying genotoxic compounds that show differential cytotoxicity against isogenic chicken DT40 cell lines with known DNA damage response pathways - Rad54/Ku70 mutant cell line (AID 743015). Further: nearly all actives have a fitted effect of over 60% in size. Conditions: DT40 Rad54/Ku70 mutant viability, CellTiter-Glo, 40 h; series mostly up to 66.8 µM. The source says:
National Center for Advancing Translational Sciences [NCATS]
NIH Chemical Genomics Center [NCGC]
U.S. Environmental Protection Agency [EPA]
National Institutes of Environmental Health Sciences [NIEHS]
National Toxicology Program [NTP]
U.S. Food and Drug Administration [FDA]
DNA repair pathways play a critical role in cellular homeostasis by repairing DNA damage induced by endogenous processes and xenobiotics. Isogenic chicken DT40 cell lines deficient in different DNA repair pathways can be used to identify genotoxic compounds and aid in characterizing the nature of the DNA damage induced. Two DNA repair-deficient cell lines with disrupted genes, Rad54/Ku70 or Rev3, were used to screen the Tox21 10K compound library. Possible genotoxicity was based on the presence of a significant increase in cytotoxicity in one or more of the DNA repair-deficient cell lines compared to that observed in the parental DNA repair-proficient cell line. CellTiter Glo viability assay (Promega, Madison, WI) was used to measure cell viability in these cells after compound treatment. This assay includes the data from the Rad54/Ku70 mutant cell line.
Tox21 Assay Protocol Summary:
300 DT40 mutant cells in 5 uL/well were dispensed into white, solid-bottom 1536-well plates using a Multidrop Combi (ThermoFisher Scientific, Waltham, MA) dispenser. After the assay plates were incubated at 37 C/5% CO2 for approximately 0.5 hour, 23 nL of compounds dissolved in DMSO, positive controls or DMSO only was transferred into the assay plate by a pintool work station (Kalypsys, San Diego, CA). The assay plates were incubated at 37 C/5% CO2 for 40 hours. After 5 uL per well of CellTiter-Glo reagent was added into each well of the assay plates, the plates were incubated for 30 min at room temperature and the luminescence intensity of the plates was measured using a ViewLux (PerkinElmer, Shelton, CT) plate reader.
For orientation: In qHTS, concentration-response curves come from the screen itself.
Take `CCCCN(CCO)CCO`: the Potency result was “inactive”.

`Cc1cc(C)c(NC(=O)CN(CC(=O)O)CC(=O)O)c(C)c1Br`: the Potency result is “inactive”.

Consider `CCC(C(=O)NC(N)=O)c1ccccc1` (stereo not given), for which the Potency result was “inactive”. `C=CCn1c(=O)n([C@@H]2O[C@H](CO)[C@@H](O)[C@H]2O)c2nc(N)[nH]c(=O)c21`: the Potency result was “inactive”. Regarding `O=C(O)c1cccc(C(=O)O)n1`, the Potency result was “inactive”.

Turning to `c1ccc(CCCc2ccccn2)cc1`, the Potency entry is “inactive”. Under `CC/C=C\C#N` stands “inactive”; under `CCCC(C)CO` (stereo not given), “inactive”. Under `C1C2OC2C2C1C1CC2C2OC12` (stereo not given) stands “inactive”; under `O=C(O)/C=C/c1ccc(/C=C/C(=O)O)cc1`, “inactive”.

As to `N#CCN(CC#N)CCN(CC#N)CC#N`, the Potency result was “inactive”. Next, `COc1nc(C)nc(N)n1`: “inactive”; `CCc1cc(S(=O)(=O)O)c2cc(C(C)C)cccc1-2`: “inactive”; `CCOC(=O)Nc1ccc2c(c1)N(C(=O)CCN1CCOCC1)c1ccccc1S2`: “inactive”. For `O=C1C(CCS(=O)c2ccccc2)C(=O)N(c2ccccc2)N1c1ccccc1` (stereo not given), the Potency entry was “inactive”.

Turning to `O=[N+]([O-])c1ccc(Oc2ccc([N+](=O)[O-])cc2)cc1`, the Potency result was “inactive”.

Regarding `CCCCC1CCCCC(=O)O1` (stereo not given), the Potency result was “inactive”.

As to `O=C(O)CCNC(=O)c1ccc(N=Nc2ccc(O)c(C(=O)O)c2)cc1`, the Potency result is “inactive”. Regarding `OCc1ccccn1`, the Potency result is “inactive”.

Take `COCCOC(=O)CC#N`: the Potency result is “inactive”. Next, `CCCOCC(C)OCC(C)O` (stereo not given): “inactive”; `CC(=O)OC(C)(C)C`: “inactive”. Under `NC(=O)CCCCC1CCSS1` (stereo not given) stands “inactive”; under `O=C(O)C(O)[C@H](O)[C@@H](O)[C@H](O)[C@H](O)CO` (stereo not given in full), “inactive”.

Regarding `Cc1ccc(Nc2ccc(O)c3c2C(=O)c2ccccc2C3=O)cc1`, the Potency entry was “inactive”.

On to `COc1cc(CCC(C)=O)ccc1O`, for which the Potency result is “inactive”.

Consider `CCCc1ccc(N)cc1`, for which the Potency result is “inactive”. For the molecule `Cc1ccc(N)cc1[N+](=O)[O-]`, the Potency entry is “inactive”. In the case of `NS(=O)(=O)c1cc2c(cc1Cl)NC(CSCc1ccccc1)=NS2(=O)=O`, the Potency result is “inactive”. Under `COCc1ccc(COC)cc1` stands “inactive”. In the case of `Cn1ccc2cc3c(cc21)CCN3C(=O)Nc1cccnc1`, the Potency was 26.6 µM (active). Next, `CCCCCCCCC=O`: “inactive”; `CCCCCOC(=O)Nc1nc(=O)n([C@@H]2O[C@H](C)[C@@H](O)[C@H]2O)cc1F`: “inactive”.

Consider `CCCCOCC(C)OCC(C)O` (stereo not given), for which the Potency result is “inactive”.

Consider `C=CCSCC1Nc2cc(Cl)c(S(N)(=O)=O)cc2S(=O)(=O)N1` (stereo not given), for which the Potency result was “inactive”.

As to `CCCC=O`, the Potency entry is “inactive”. With `CC(C)(O)c1ccccc1`, the Potency entry was “inactive”. In the case of `CC(C)=CCC/C(C)=C/C(=O)O`, the Potency result was “inactive”. Regarding `COc1cc(O)cc(O)c1`, the Potency result was “inactive”. Next, `CCCCCCCCCCCCCCCCCC(=O)OCCCCCCCCCCCCCC(C)C`: “inactive”.

These data come from PubChem BioAssay (Tox21).
